Compounds without any hit were thinned out: in the full panel of roughly 83,000, 20% have a hit.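 Step 1: grow cells in 96-well plates. Step 2: add test compound at a single concentration. Step 3: incubate 48 h. Step 4: record percent growth.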 Values without a mark were called inactive. The source made the active and inactive calls. The calls were made as follows: active = growth percent below 10; inactive = the rest.

Holding throughout (assay): NCI-60 one-dose screen, 48 h (100 = growth as untreated, 0 = no growth, -100 = all killed)
Conditions in all cases: 10 µM unless noted

Test [1] has as its system HCT-15 colon.
The test system of test [2] is HT29 colon.
The test system of test [3] is SNB-75 CNS.
Test [4] relates to SNB-19 CNS.
In test [5] the test system is U251 CNS.
In test [6] the test system is PC-3 prostate.
The subject of test [7] is SK-MEL-5 melanoma.
Test [8] concerns UACC-62 melanoma.
Test [9] deals with LOX IMVI melanoma.
Test [10] deals with SK-MEL-28 melanoma.
Test [11] relates to SK-MEL-2 melanoma.
For test [12], the system named is EKVX NSCLC.
Test [13] relates to SN12C renal.
Test [14] deals with UO-31 renal.
In test [15] the test system is ACHN renal.
In test [16] the test system is CAKI-1 renal.
Test [17] concerns A498 renal.
In test [18] the test system is CCRF-CEM leukemia.
The subject of test [19] is MOLT-4 leukemia.
Test [20] concerns TK-10 renal.

As for `O=C1NC(=O)C(Cc2ccc(OCc3ccc(-c4ccc(Cl)cc4Cl)cc3)cc2)S1` (stereo not given), the growth in test [1] is 39.5%; in test [2], 86.3%; in test [3], 59.1%; in test [4], 73.8%; in [5], 57.6%; in test [6], 32.2%. Also, the growth was -28.4% (active) in [7]; 41.9% in [8]; 37.1% in test [9]; 65.3% in [10]; 49.8% in test [11]; 37.8% in [12]. Besides, the growth in [13] was 59.5%; in [14] it was 34.1%; in [15], 55.2%; in test [16], 32.7%; in test [17] it was 83.4%; in [18] it was 42.2%. In addition, in [19], the growth was 17%.
`CC(C)=CCCC(C)c1ccc(C)c2c1OCN(CCCCCO)C2` (stereo not given): the growth in test [1] is 94%; in test [2], 27.2%; in [3], 85.6%; in test [4] it was 88.8%; in test [5] it was 83.8%; in test [6], 66.6%. In addition, the growth in test [7] is 91.7%; in [8], 82.8%; in test [9], 77.6%; in test [10], 115%; in [11], 92.7%; in test [12], 102%. For the same molecule, the growth is 78.6% in [13]; 57% in test [14]; 94.1% in test [15]; 78.1% in [16]; 75.3% in [17]; 96% in [18]. In addition, the growth in test [19] is 66.5%.
For the molecule `COc1cc(-c2csc(NC(=O)c3ccc(N4CCOCC4)c(C(F)(F)F)c3)n2)cc(OC)c1OC`, the growth is 11% in test [1]; 43.2% in test [2]; 57.2% in test [3]; 62.6% in test [4]; 47.3% in test [5]; 11% in [6]. The growth in [7] was -6.45% (active); in [8], -6.31% (active); in test [9], 23.1%; in [10], 36.6%; in [11] it was 23%; in [12], 33.7%. The growth is 48.9% in test [13]; 15.4% in test [14]; 64.5% in [20]; 21.6% in [15]; 36.4% in test [16]; 14.2% in test [18]. Besides, in test [19], the growth was 10.1%.
As to `Cc1ccc(NC(=O)c2sc3nc(C)c(Br)c(C)c3c2N)cc1`, the growth in test [1] was 93.4%; in test [2], 87.4%; in test [3], 20.9%; in test [4], 66.3%; in test [5], 50.8%; in [6], 53.7%. In addition, the growth in test [7] was 73.1%; in test [8], 67.2%; in test [9] it was 62.1%; in test [10], 75.4%; in test [11], 82.6%; in [12] it was 61.9%. Besides, the growth in test [13] is 70.5%; in test [14], 65.4%; in [15], 34.5%; in test [16] it was 74.3%; in [17] it was 76.5%; in test [18] it was 94.7%.
As to `Cn1cc(-c2ccc3nc(-c4ccc(CC(=O)ONc5cc(C(C)(C)C)on5)cc4)cnc3c2)cn1`, the growth in test [1] was 16.5%; in test [2] it was 39.6%; in [3] it was 37.4%; in test [4] it was 67.4%; in test [5] it was 32.3%; in test [6], 34.8%. Moreover, the growth in test [7] is 58.8%; in test [8] it was 27.6%; in test [9] it was 30.5%; in test [10] it was 44.4%; in test [11], 13%; in test [12], 39.2%. Further, the growth was 26.1% in test [13]; 20.9% in [14]; 13.4% in [15]; 6.91% (active) in [16]; 15.6% in test [17]; 38.8% in [18]. Further, the growth in test [19] was 11.6%.
In the case of `N#CSCC1CC(O)(c2ccccc2)CC(c2ccc(F)cc2)O1` (stereo not given), the growth is 16.5% in test [1]; -0.0912% (active) in test [2]; -25.8% (active) in [3]; 31.9% in [4]; -51.2% (active) in [5]; 25.8% in test [6]. Besides, the growth was 22.1% in test [7]; 11.4% in [8]; -46.8% (active) in test [9]; 43.9% in test [10]; -54.6% (active) in [11]; 34.2% in [12]. The growth in [13] was -61.5% (active); in test [14] it was 33.3%; in [15], 9.51% (active); in test [16] it was -44.9% (active); in test [17], 33.3%; in test [18], 7.42% (active). For the same molecule, in [19], the growth is -0.406% (active).
`NC(=O)c1c(NC(=O)c2ccc3ccccc3c2)sc2c1CCC(=O)C2`: the growth is 42.1% in [1]; 55.2% in [2]; 40.3% in test [3]; 46.3% in [4]; 22.9% in test [5]; 16.6% in test [6]. The growth is 99.7% in test [7]; 42% in test [8]; 37.5% in test [9]; 97.1% in test [10]; 103% in test [11]; 86.2% in test [12]. The growth was 50.5% in [13]; 27.3% in test [14]; 95.7% in test [20]; 34.2% in test [15]; 16.3% in test [16]; 15% in [18]. In addition, the growth in test [19] was 36.6%.
Turning to `CC1(C)CC(=O)C2=C(C1)N(c1ccc(OC(F)(F)F)cc1)C(N)=C(C#N)C2c1ccc(Br)cc1F` (stereo not given), the growth in [1] was 71.4%; in test [2], 79.7%; in test [3] it was 54.1%; in test [4] it was 34.4%; in test [5], 56.2%; in [6], 51.9%. Also, the growth in test [7] was 92.9%; in test [8], 78.5%; in [9] it was 54.5%; in test [10], 90.8%; in [11] it was 88.6%; in test [12], 82%. In addition, the growth in [13] was 58.7%; in test [14], 70.3%; in [20], 119%; in test [15], 41.1%; in [16], 50.3%; in [19] it was 63%.
